SKN-1 block: suppressors of acrylamide-induced Pgst-4::GFP reporter in worms, primary screen, SKN-1 inhibitor project, whole organism, uHTS, GFP/RFP fluorescence ratio, strain VP596 | 360,000 compounds, 0.49% hits | inhibition, % at 21.8 µM | C. elegans VP596 Pgst-4::GFP/RFP ratio, 24 h | AID 624304, 2012;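 active = interference check ratio from 0.5 to 1.5 plus GFP to RFP signal ratio inhibition reaching or exceeding a fixed threshold, cut at about 30% in these data, passing the limit was not always enough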
NR1D1 modulator: modulators of Rev-erb alpha DNA binding, primary screen, biochemical, FITC-DNA, fluorescence polarization, uHTS; 370,000 compounds, 0.79% hits; AID 1259318, 2017; Rev-erbα–FITC-DNA binding, 90 min; activity, % at 10 µM;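 active = activity above about 14%, limit read from the data; passing the limit was not always enough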;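 also: 0% = DMSO wells with 35 nM protein and 100% = DMSO wells with 750 nM protein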
PG9 Ab binder: binders of HIV-1 gp120 antibody PG9, primary screen, biochemical, TR-FRET. HIV-1 gp120 / PG9 antibody interaction. TR-FRET gp120-PG9 antibody binding. inhibition, % at 6.7 µM. 360,000 compounds, 0.43% hits; in the data active = inhibition above about 8.5%
EP2 antag: human EP2 receptor antagonists, primary screen, TR-FRET cAMP, C6 glioma cells; Prostaglandin E2 receptor EP2 subtype (Homo sapiens), P43116; C6 glioma cells expressing human EP2; cells stimulated with saturating PGE2; inhibition, % at 25 µM; 260,000 compounds, 0.52% hits; AID 1422, 2008;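 active = percent inhibition above 40 after rounding to a whole number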;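 also: rat C6 glioma host cells with rolipram phosphodiesterase inhibitor present; the protocol text gives 20 µM as final concentration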
Target sequence (P43116 whole entry, looked up): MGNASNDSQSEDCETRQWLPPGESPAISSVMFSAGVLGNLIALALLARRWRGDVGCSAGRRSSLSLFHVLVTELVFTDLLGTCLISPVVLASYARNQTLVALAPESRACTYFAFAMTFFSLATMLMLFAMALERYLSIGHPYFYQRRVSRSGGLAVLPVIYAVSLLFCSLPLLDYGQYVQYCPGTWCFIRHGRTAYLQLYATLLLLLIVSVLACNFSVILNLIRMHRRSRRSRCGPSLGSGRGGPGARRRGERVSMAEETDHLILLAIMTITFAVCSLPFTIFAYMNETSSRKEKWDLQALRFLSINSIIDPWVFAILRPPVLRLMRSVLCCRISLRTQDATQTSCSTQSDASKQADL
RAM inhibit: inhibitors of the yeast RAM network, primary screen, dse1pr::URA3 reporter, 5-FOA selection | S. cerevisiae dse1pr::URA3 reporter, 5-FOA growth OD615, 2 d; analog-sensitive cbk1-as2 kinase mutant strain | inhibition, % at 50 µM | 190,000 compounds, 1.8% hits;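 active = inhibition above a set limit, 3 SD over mean compound inhibition, cut at about 8.4% in these data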;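 also: 0% = DMSO-only wells with no growth and 100% = 10 µM 1-NA-PP1 full growth; inhibition rescues growth on 5-FOA so higher OD means more RAM inhibition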
EP2 mod: EP2 receptor modulators, cAMP readout, primary screen, cell-based, HTRF cAMP, PGE2 stimulation | EP2-expressing cells, cAMP HTRF FRET, PGE2 co-stimulation | induction, % at 25 µM | 260,000 compounds, 0.83% hits;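 active = compounds whose cAMP rise, as percent of the full-agonist control response, exceeds 60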;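 also: rat C6 glioma line stably carrying human EP2 under a CMV promoter; the protocol text gives 20 µM as final concentration; 100% = response of wells given 1 µM PGE2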
PG9 bind confirm: binders of anti-gp120 antibody PG9, confirmation, biochemical, TR-FRET | shares compounds with PG9 Ab binder | TR-FRET PG9 antibody binding | inhibition, % at 6.7 µM | 1,500 compounds, 90% hits | AID 651571, 2012; in the data active = inhibition above about 9%
PGV04 counter: binders of control antibody PGV04, counter-screen for PG9 antibody binder project, biochemical, TR-FRET, distinct HIV envelope site; shares compounds with PG9 Ab binder; TR-FRET PGV04 antibody-gp120 binding; inhibition, % at 6.7 µM; AID 651604, 2012; 1,500 compounds, 95% hits; in the data active = inhibition above about 9.5%
PG9 binder DR: small-molecule binders of antibody PG9, dose response, biochemical, TR-FRET, HIV-1 gp120 antibody. TR-FRET PG9 antibody-gp120 binding inhibition. 95 tested, under 10 active. AID 651848, 2012. IC50, µM. shares compounds with PG9 Ab binder; in the data active = IC50 below about 10 µM
PGV04 binding DR: binders of control antibody PGV04, dose response, counter-screen for PG9 antibody binder project, biochemical, TR-FRET, distinct HIV envelope site; shares compounds with PG9 Ab binder; TR-FRET binding to control antibody PGV04; IC50, µM; 95 compounds, 20% hits
PG126 binding DR: binders of control antibody PG126, dose response, counter-screen for PG9 antibody binder project, biochemical, TR-FRET, distinct HIV envelope site. shares compounds with PG9 Ab binder. TR-FRET binding to antibody PG126, counterscreen. IC50, µM. 95 compounds, 20% hits
An asterisk follows results filed as active; i = inactive; x = not tested or not shown. The list is not random: actives were taken first. Their share in the collection is about 2.9%. Rule as the data show it, unless noted: active = IC50 below about 9 µM; inactive = the rest.

SMILES	SKN-1 block	NR1D1 modulator	PG9 Ab binder	EP2 antag	RAM inhibit	EP2 mod	PG9 bind confirm	PGV04 counter	others
Cc1ccc(/C=C/c2nc3ccccc3c(=O)[nH]2)cc1	8.7	2.4	31.2*	5.9	x	-10.7	39.9*	46.8*
CCCc1cc(=O)oc2cc(C)cc(OCc3nn[nH]n3)c12	3.1	0.5	0.4	11.1	1.2	47.5	x	x
O=C(c1ccc(NS(=O)(=O)c2ccccc2)cc1)N1CCN(Cc2ccc3c(c2)OCO3)CC1	-6.8	1.6	10.9*	20.5	0.3	-8.2	6.2	7.2
COc1ccc(-n2ncc3c(=O)n(CC(=O)Nc4ccc5c(c4)OCCO5)cnc32)cc1	-4.8	21.8	11.7*	x	x	x	19.1*	22.6*
CCn1c(COc2cccc(OC)c2)nnc1SCC(=O)N1C(C)CCCC1C (stereo not drawn)	x	x	x	10.0	x	2.4	x	x
O=C(/C=C/c1ccco1)Nc1c[nH]c(=O)[nH]c1=O	x	x	x	9.4	x	-2.6	x	x
CN(C)CCn1cc(CN2CCC(O)(c3ccccc3F)CC2)c2ccccc21	x	x	x	5.5	x	-62.5	x	x
COCCCN1C(=O)C(O)=C(C(=O)c2ccc(C)o2)C1c1cccc(Br)c1 (stereo not drawn)	7.2	1.1	18.6*	30.6	2.6	44.9	20.1*	26.5*
O=C1CC(=O)N(CCNc2ncc(C(F)(F)F)cc2Cl)C(=O)N1	-6.3	0.0	0.1	8.0	0.7	5.5	x	x
CCCCOc1cccc(C(=O)NC(=S)Nc2cccnc2)c1	4.7	-3.2	-1.1	4.0	-2.3	43.1	x	x
CCOc1ccc2cc(C(=O)NCc3ccccc3)c(=N)oc2c1	-6.9	-8.6	39.9*	x	x	x	15.4*	7.4	PG9 binder DR=>67;PGV04 binding DR=>67;PG126 binding DR=>67
COCCNC(=O)c1c[nH]c2ccc(S(=O)(=O)Nc3ccc(F)cc3F)cc2c1=O	3.6	-6.6	9.3*	x	x	x	21.9*	21.6*	PG9 binder DR=>67;PGV04 binding DR=>67;PG126 binding DR=>67
CCN(c1ccc(NC(=O)CCc2nc3sc4c(c3c(=O)[nH]2)CCCC4)cc1)C(C)C	9.6	-6.4	-0.4	x	x	x	x	x
Cc1cccc(NC(=O)CNC(=O)CCc2nc3sc4c(c3c(=O)[nH]2)CCCC4)c1C	12.4	-15.8	21.7*	x	x	x	21.4*	40.3*
O=C(CSCc1cccc(Cl)c1)NCc1ccc2c(c1)OCO2	-3.3	3.0	1.2	9.3	-0.7	-23.0	x	x
O=C(O)c1cc(-c2ccco2)nc2ccc(Br)cc12	10.6	-5.8	25.3*	31.9	1.8	43.6	44.7*	58.0*
O=C1N/C(=N\c2ccccn2)SC1Cc1ccc(Cl)cc1 (stereo not drawn)	-4.1	13.1	9.3*	10.4	4.0	-2.8	17.0*	28.7*
O=C(Cn1ncc2cccn2c1=O)NC1CCCCC1	x	x	x	6.4	x	-8.2	x	x
CCOC(=O)c1c(-c2ccccc2)csc1NC(=O)c1ccc(S(=O)(=O)N2CC(C)OC(C)C2)cc1 (stereo not drawn)	6.0	4.2	-0.3	2.1	3.3	33.6	x	x
CSc1ccccc1-c1n[nH]c(=S)o1	-9.3	-2.9	35.1*	46.4*	2.4	38.4	39.6*	51.7*
Cc1ccc2cc(CN(c3ccccc3C)S(=O)(=O)c3ccccc3)c(=O)[nH]c2c1	14.9	-1.0	13.5*	x	x	x	26.2*	44.6*
Cc1cc(C)c2c(N)c(C(=O)Nc3cccc(C)c3C)sc2n1	14.3	3.9	8.9*	x	x	x	45.8*	69.6*
COc1ccc2c(Cl)c(C(N)=O)sc2c1	2.0	4.6	18.0*	12.7	2.0	-16.4	25.6*	35.1*
COc1ccc(NC(C)=O)cc1S(=O)(=O)Nc1ccc(C(=O)N2CCCCC2)cc1	x	x	x	4.2	x	-26.9	x	x
COc1ccc(-n2ncc3c(=O)n(CC(=O)N4CCN(c5ccc(F)cc5)CC4)cnc32)cc1	x	x	x	9.4	x	-38.6	x	x
SMILES	SKN-1 block	NR1D1 modulator	PG9 Ab binder	EP2 antag	RAM inhibit	EP2 mod	PG9 bind confirm	PGV04 counter	others
CON(C)S(=O)(=O)c1ccc2c(c1)N(Cc1ccc(C)cc1)C(=O)C1CCCN21 (stereo not drawn)	19.0	12.5	10.3*	4.8	4.1	8.1	18.6*	26.6*
COc1cccc(C2/C(=C(\O)c3ccc(OC)c(OC)c3)C(=O)C(=O)N2c2cc(C)on2)c1 (stereo not drawn)	6.3	1.0	14.2*	31.7	2.3	37.9	24.6*	33.7*
COC(=O)[C@H]1CN(C(=O)c2ccco2)C[C@@H]1c1ccc(F)cc1	x	x	x	x	x	33.3	x	x
CCOc1ccc(/C(O)=C2/C(=O)C(=O)N(c3ccccn3)C2c2ccc(C)cc2)c(C)c1 (stereo not drawn)	1.7	3.6	19.8*	x	x	x	20.5*	27.9*
COc1cc(OC)cc(C(=O)Nc2cc(NC(=O)c3cccs3)ccc2C)c1	x	x	x	14.8	x	-6.0	x	x
Cn1c(C(=O)Nc2ccc(Cl)cc2)cc2cc(Cl)ccc21	13.2	3.2	14.1*	x	x	x	9.2*	16.0*
S=c1nn[nH]n1-c1ccc2ccccc2c1	x	x	x	20.1	x	-8.8	x	x
CCN1C(=O)/C(=C/c2cccs2)SC1=Nc1ccc(OC)cc1	0.5	3.3	0.8	2.6	3.2	34.0	x	x
O=C(O)c1cc2sccc2n1Cc1c(F)cccc1Cl	x	x	x	29.5	x	30.5	x	x
Cc1nc(-c2ccccc2)c(CC(=O)NC2CCCOC2)s1 (stereo not drawn)	x	x	x	8.4	x	-4.2	x	x
Cc1cc(C)c2cc(C#N)c(SCC(=O)Nc3ccccc3N3CCOCC3)nc2c1	x	x	x	17.1	x	46.6	x	x

Screening data from PubChem BioAssay.
